This is an account of results in publication PMC11062922 (Nature Chemical Biology, 2023).

SMILES strings stand for the structures. Like-named read-outs stand apart in the source and are kept apart here.

What all share (design): species or system human, MV4-11 + K-562 + COLO205 + SK-N-BE2 + OVCAR-8
One test deals with BMPR1A. The note with it: read-out: apparent Kd, compound concentrations: 100 nM and 1000 nM (sheet 'Samples'), n = 1.
The subject of the next test is ERBB3. To be noted: read-out: apparent Kd, compound concentrations: 100 nM and 1000 nM (sheet 'Samples'), n = 1.
The test system of a further test is PIK3CG. The note with it: read-out: apparent Kd, compound concentrations: 100 nM and 1000 nM (sheet 'Samples'), n = 1.
The subject of a further test is ACVR2B. To be noted: read-out: apparent Kd, compound concentrations: 100 nM and 1000 nM (sheet 'Samples'), n = 1.
A further test concerns EPHB3. The note with it: read-out: apparent Kd, compound concentrations: 100 nM and 1000 nM (sheet 'Samples'), n = 1.
The subject of the next test is SIK3. To be noted: read-out: apparent Kd, compound concentrations: 100 nM and 1000 nM (sheet 'Samples'), n = 1.
A further test concerns SYK. The note with it: read-out: apparent Kd, compound concentrations: 100 nM and 1000 nM (sheet 'Samples'), n = 1.
In the next test the test system is PIM2. The note with it: read-out: apparent Kd, n = 1.
The next test has as its system NUAK1. The note with it: read-out: apparent Kd, compound concentrations: 100 nM and 1000 nM (sheet 'Samples'), n = 1.
Another test concerns CSNK1A1. The note with it: read-out: apparent Kd; compound concentrations: 100 nM and 1000 nM (sheet 'Samples'), CATDS: 4.3569659230054097E-2; n = 1.
In the next test the test system is MAPK10. To be noted: read-out: apparent Kd; compound concentrations: 100 nM and 1000 nM (sheet 'Samples'), CATDS: 3.9230525665234099E-2; n = 1.
In the next test the test system is MAPK11. The note with it: read-out: apparent Kd; compound concentrations: 100 nM and 1000 nM (sheet 'Samples'), CATDS: 3.6090086264463E-2; n = 1.
Another test relates to AURKA. The note with it: read-out: apparent Kd, compound concentrations: 100 nM and 1000 nM (sheet 'Samples'), n = 1.
The subject of the next test is CDK7. To be noted: read-out: apparent Kd; compound concentrations: 100 nM and 1000 nM (sheet 'Samples'), CATDS: 1.6224786894182001E-2; n = 1.
The test system of another test is ERCC2. The note with it: read-out: apparent Kd, compound concentrations: 100 nM and 1000 nM (sheet 'Samples'), n = 1.
In another test the test system is STK10. To be noted: read-out: apparent Kd; compound concentrations: 100 nM and 1000 nM (sheet 'Samples'), CATDS: 1.3341325559896399E-2; n = 1.
The subject of another test is ADCK3. The note with it: read-out: apparent Kd; compound concentrations: 100 nM and 1000 nM (sheet 'Samples'), CATDS: 0.47577761034239902; n = 1.
[1] abbreviates: compound concentrations:100 nM and 1000 nM (sheet 'Samples').

As to `COc1cccc(-n2ncc3c(N/N=C/c4ccc(C(=O)NCCN(C)C)cc4)ncnc32)c1.Cl` [GW784307A], the potency estimated from few doses was 353 nM with BMPR1A (CATDS: 4.33451441122037E-2) and 874 nM in the test with ERBB3 (CATDS: 3.16220170710034E-2).
For `NC1=NC(=O)/C(=C/c2ccc3ncccc3c2)S1` [RO4569139-000], in the test on PIK3CG (CATDS: 0.108121816897262), the potency estimated from few doses was 432 nM.
`Cc1ccc(O)cc1Nc1ccnc2cc(-c3ccc(CN4CCCCC4)o3)ccc12` [GW557777X]: the potency estimated from few doses in the test with ACVR2B (CATDS: 2.4906220143484401E-2) is 45.3 nM; with BMPR1A (CATDS: 1.65124596245807E-2), 269 nM; in the test on EPHB3 (CATDS: 2.1562283576004201E-2), 78.2 nM; in the test with SIK3 (CATDS: 1.3583905279374199E-2), 975 nM; with SYK (CATDS: 1.2716705388879999E-2), 1860 nM.
In the case of `CS(=O)(=O)CCNCc1ccc(-c2ccc3ncnc(Nc4ccc(OCc5cccc(F)c5)c(C(F)(F)F)c4)c3c2)o1` [GW576484X], the potency estimated from few doses with EPHB3 (CATDS: 4.6783581960199903E-2) was 2310 nM; in the test with ERBB3 (CATDS: 5.8570940838060803E-2) it was 1400 nM; with PIM2 (compound concentrations: 100 nM and 1000 nM (sheet 'Samples'), CATDS: 6.5177951129736497E-2), 1150 nM.
`Cl.Oc1cccc(Nc2ccnc3cc(-c4ccncc4)ccc23)c1` [GW494601A]: the potency estimated from few doses with ACVR2B (CATDS: 0.269416694406998) is 2.16 nM; in the test on BMPR1A (CATDS: 2.7920432625818298E-2), 313 nM; with SIK3 (CATDS: 2.0843232752511001E-2) it was 1150 nM.
Take `Cc1cccc(Nc2nc(NCCN)ncc2C(N)=O)c1` [GSK1292139B]: the results for the potency estimated from few doses in the test with NUAK1 (CATDS: 0.100745572773025) and in the test on SYK (CATDS: 7.0539324655896005E-2) were 611 nM and 1500 nM, respectively.
Turning to `CS(=O)(=O)Cc1ccc(Nc2nccc(-c3c(-c4cccc(NC(=O)C5CCCCC5)c4)nn4ncccc34)n2)cc1` [GSK350559A], the potency estimated from few doses in the test with PIM2 (setting [1]) is 2040 nM.
Turning to `COc1ccc(Nc2nccc(N3CCC(NC(=O)Nc4ccc5c(c4)OCO5)C3)n2)cc1` (stereo not drawn) [GSK1379745A], the potency estimated from few doses with ACVR2B (CATDS: 4.7768277435408998E-2) is 1050 nM; in the test with CSNK1A1, 1260 nM; in the test with MAPK10, 1570 nM; in the test on MAPK11, 1900 nM; in the test with SYK (CATDS: 3.71249657659821E-2), 1780 nM.
As for `Cc1ccc(O)cc1Nc1ccnc2cc(-c3ccccn3)ccc12.Cl` [GW440139A], the potency estimated from few doses with ACVR2B (CATDS: 0.21714398687124201) is 5.63 nM; in the test on EPHB3 (CATDS: 2.4596610963575599E-2) it was 2120 nM.
On to `Cl.Cl.Cl.c1ccc(Oc2ccc(Nc3ccnc4cc(-c5ccc(CN6CCNCC6)o5)ccc34)cc2)nc1.c1ccc(Oc2ccc(Nc3ccnc4cc(-c5ccc(CN6CCNCC6)o5)ccc34)cc2)nc1` [GW567142A], for which, in the test on SYK (CATDS: 1.6781429181419099E-2), the potency estimated from few doses is 2160 nM.
Take `CN1C(=O)c2ccccc2N(C)c2nc(Nc3cnn(C4CCNCC4)c3)ncc21` [XMD-17-51]: the potency estimated from few doses in the test with AURKA (CATDS: 0.190670193315162) is 5.82 nM; with CDK7, 901 nM; with ERCC2 (CATDS: 1.6840556785817699E-2), 788 nM; with NUAK1 (CATDS: 0.118275245978952) it was 11.6 nM; in the test with PIK3CG (CATDS: 5.0205811396743898E-2) it was 50.7 nM; with SIK3 (CATDS: 1.5899502438213298E-2), 973 nM. The potency estimated from few doses in the test on STK10 is 2180 nM.
Take `CCc1nc(-c2cccc(N(C)S(=O)(=O)c3ccccc3)c2)c(-c2ccnc(Nc3ccc(N4CCN(C(C)=O)CC4)nc3)n2)s1` [GSK1645895A]: the potency estimated from few doses in the test on ADCK3 is 196 nM.
Consider `Cl.O=C1N=C(NCc2ccccn2)S/C1=C\c1ccc2ncccc2c1` [RO4874953-001], for which the potency estimated from few doses with ERCC2 (CATDS: 7.2588346323970404E-2) was 1850 nM.
Regarding `Nc1nc(-c2ccc3c(N)n[nH]c3c2)cc(N2CCCCC2)n1` [GSK2228768A], the potency estimated from few doses with PIM2 (setting [1]) is 1410 nM.
For `NC(=O)c1cccc(Nc2nccc(Nc3cccc4[nH]ncc34)n2)c1` [GW782612X], the potency estimated from few doses in the test with ACVR2B (CATDS: 0.173302967359416) was 52.4 nM; in the test on AURKA (CATDS: 4.2767473291312301E-2), 808 nM; with BMPR1A (CATDS: 3.8772747112030999E-2), 1090 nM; in the test with NUAK1 (CATDS: 5.2412926017760202E-2) it was 475 nM.
